Source: PubChem
Sampled rows, rich in hits. Any-hit rate of the full collection: about 12%.
Cycloheximide cs = Cycloheximide Counterscreen for Small Molecule Inhibitors of Shiga Toxin; max response, %; cell reporter, cycloheximide protein synthesis inhibition counterscreen; AID 2314, 2010; 12% of 300,000 active; in the data active = max response mostly above about 13%, no sharp cut-off; inactive = mostly below about 14%; also: read at 38.3 µM for the half of the compounds with a filed dose
Marburg entry inh = qHTS for inhibitors of binding or entry into cells for Marburg Virus; AID 540276, 2011; 1.8% of 300,000 active; Potency, µM (highest dose often 37.8 µM), hits mostly inhibitors; Marburg virus pseudotyped entry inhibition, cell reporter; calls by dose curve; tested in HEK293 cells
Shiga inhibitor = A qHTS for Small Molecule Inhibitors of Shiga Toxin. Vero cells, Shiga toxin protein synthesis inhibition reporter. inhibition, % at 38.7 µM. 9.2% of 290,000 active. AID 2315, 2010; in the data active = inhibition mostly above about 28%, no sharp cut-off; inactive = mostly below about 43%
Lassa entry inh = qHTS for Inhibitors of binding or entry into cells for Lassa Virus | Lassa virus pseudotype entry inhibition, cell reporter | Potency, µM (highest dose often 37.9 µM), most hits filed as inhibitors | 1.2% of 300,000 active | AID 540256, 2011; calls by dose curve; tested in HEK293 cells; also: nearly all actives have a fitted effect of over 50% in size
Each line names hits and unclear results; the compound was inactive in the other large screens.

CCOc1cc(/C=N/NC(=O)c2ccc(O)cc2)ccc1Oc1nc(Cl)ncc1F	none (no result: Marburg entry inh, Lassa entry inh)
O=C(CCc1nc2ccccc2s1)N1CCN(S(=O)(=O)c2cccs2)CC1	none
COc1cccc(CCNC(=O)c2cc(COc3c(F)cccc3F)on2)c1	Cycloheximide cs 16 (no result: Marburg entry inh, Lassa entry inh)
O=C(N/N=C/C(Cl)=C/c1ccccc1)c1ccncc1	none
S=C1NC(c2ccccc2)=NCN1c1ccc(Cl)cc1	Cycloheximide cs 27, Marburg entry inh inconclusive
COC(=O)c1sc(NC(=O)c2ccco2)nc1C	Lassa entry inh inconclusive
CN1C(=O)/C(=C/c2ccccc2F)Sc2ccc(C(=O)N3CCCC3)cc21	Marburg entry inh inconclusive, Lassa entry inh inconclusive
COC(=O)c1ccc(C(NC(=O)OCc2ccccc2)/C(F)=C/[C@@H](C)C(=O)NCc2ccc(OC)c(OC)c2)cc1 (some centres undefined)	Marburg entry inh inconclusive, Lassa entry inh 15µM
Cc1ccc2nc(SCc3nnc(-c4cccs4)o3)[nH]c2c1	Marburg entry inh inconclusive
COC(=O)c1sc(NC(=S)NC(=O)c2ccc(F)cc2)nc1C	none (no result: Marburg entry inh, Lassa entry inh)
Nc1nc2cc(Cl)c(Br)cc2o1	none (no result: Cycloheximide cs, Shiga inhibitor)
CCOc1ccccc1C(=O)NCC(=O)NCCSc1ccc(Br)cc1	Lassa entry inh inconclusive (no result: Cycloheximide cs, Shiga inhibitor)
Cc1cc(C(=O)OCC(=O)NCc2ccc(Cl)cc2)c(C)o1	none (no result: Marburg entry inh, Lassa entry inh)
COc1ccc2c(C)nc(Nc3nc(-c4ccccc4)cc(=O)[nH]3)nc2c1	Marburg entry inh inconclusive, Lassa entry inh 4.6µM
COc1cc(N=c2ssnc2Cl)cc(OC)c1	none
COc1ccc(C(=O)/C=C/c2cn(CC(O)CN3CCOCC3)c3ccccc23)cc1 (centres undefined)	Cycloheximide cs 12.5, Marburg entry inh inconclusive
CC(C)c1ccc2oc(-c3ccc(N)cc3)nc2c1	Cycloheximide cs 42, Marburg entry inh inconclusive, Shiga inhibitor 117, Lassa entry inh inconclusive
CCCNC(=O)C1CN(S(=O)(=O)c2ccccc2)CCN1S(=O)(=O)c1ccccc1 (centres undefined)	none
Cc1nn(-c2nc3ccccc3[nH]2)c(=O)c2ccccc12	Marburg entry inh inconclusive, Lassa entry inh inconclusive
Cc1ccnc(NCc2cc(C)ccc2O)c1	Cycloheximide cs 18.8 (no result: Shiga inhibitor)
CCn1nnc2cc(C(=O)O)ccc21	none
COc1cccc(CC(NC(C)=O)C(=O)NC2CCN(C(=O)c3ccncc3)CC2)c1OC (centres undefined)	none (no result: Lassa entry inh)
CCOc1ccc2nc(N3C(=O)/C(=C/c4ccccc4)NC3=S)sc2c1	Cycloheximide cs 26.6, Marburg entry inh inconclusive, Shiga inhibitor 176.9, Lassa entry inh 12.6µM
Cc1ccccc1NC(=O)c1ccc([N+](=O)[O-])o1	Cycloheximide cs 30, Marburg entry inh inconclusive, Shiga inhibitor 45
COc1ccc(-c2nnc(SCc3ccccc3F)o2)cc1	Cycloheximide cs 46.6, Marburg entry inh inconclusive, Shiga inhibitor 118.3, Lassa entry inh inconclusive
O=C(Nc1ccccc1C(=O)O)c1cccc(NC(=O)c2ccc(Br)o2)c1	none
O=C1NC(=S)SC1=Cc1cccs1	none (no result: Cycloheximide cs, Shiga inhibitor)
Cc1ccc(-c2csc(N/N=C/c3ccco3)n2)c(C)c1	Cycloheximide cs 46, Marburg entry inh 1.8µM, Shiga inhibitor 62, Lassa entry inh 3.3µM
C/C(=N\Nc1cccc(C(=O)O)c1)c1ccc(Cl)s1	Cycloheximide cs 68, Marburg entry inh inconclusive, Shiga inhibitor 121
Cc1ccc(C2NC(=O)c3c(sc4c3CCN(C)C4)N2)s1 (centres undefined)	Cycloheximide cs 33, Shiga inhibitor 67, Lassa entry inh inconclusive
O=C(NCc1ccc2c(c1)OCO2)c1ccc2c(c1)OCO2	Cycloheximide cs 26.3, Shiga inhibitor 45.7 (no result: Marburg entry inh, Lassa entry inh)
CCOC(=O)c1c(-c2ccccc2)csc1NC(=O)CSc1nnnn1C	Marburg entry inh inconclusive, Lassa entry inh inconclusive
N#Cc1c(NC(=O)c2ccccc2)sc2c1CCCCC2	Cycloheximide cs 48, Marburg entry inh inconclusive, Shiga inhibitor 55, Lassa entry inh inconclusive
CCc1ccc2nc3n[nH]c(N)c3cc2c1	Cycloheximide cs 45, Shiga inhibitor 75, Lassa entry inh inconclusive
COc1ccc(NC(=O)CCC(=O)c2cccs2)c(OC)c1	Cycloheximide cs 30.6, Shiga inhibitor 77.0, Lassa entry inh inconclusive
O=C(CSCC(=O)N1CCCCC1)Nc1nc(-c2ccc(Cl)s2)cs1	Cycloheximide cs 16 (no result: Marburg entry inh, Lassa entry inh)
CC(C)(C)c1cc(Cl)ccc1OCCOCCN1CCCC1	Marburg entry inh 8.91µM, Lassa entry inh inconclusive
CCN(CC)c1ccc2c(C)c(-c3ccc(N)cc3)c(=O)oc2c1	Cycloheximide cs 26.9, Marburg entry inh inconclusive, Shiga inhibitor 33.7, Lassa entry inh 10µM
Cc1ccc2nc(NC(=O)CN3C(=O)C4CC=CCC4C3=O)sc2c1 (centres undefined)	Cycloheximide cs 14, Marburg entry inh inconclusive, Lassa entry inh inconclusive
COc1cc(CCC(=O)NNC(=O)c2ccc(C)cc2)cc(OC)c1OC	Marburg entry inh inconclusive
O=C(COc1ccc(Cl)cc1)N(Cc1ccccc1)c1ccccn1	Marburg entry inh inconclusive
CC(=O)NC(=S)Nc1ccc(-c2nc3ccc(C)cc3s2)cc1	Cycloheximide cs 27.4, Shiga inhibitor 79.7
O=c1c2ccccc2nc(N/N=C/c2ccc(O)cc2)n1O	none
COc1ccccc1-c1noc(CCC(=O)NC2CCCCC2)n1	none
NC(=O)c1c(NC(=O)CCCC(=O)O)sc2c1CCCCCC2	Lassa entry inh inconclusive
O=C(Nc1ccccc1F)c1ccncc1	none
Cc1ccccc1-c1nn(-c2ccc(F)cc2F)cc1CNCCCN(C)C	Marburg entry inh 3.5µM, Lassa entry inh inconclusive
CNC(=O)c1c(Cl)cnn1-c1ccc(C)cc1	Cycloheximide cs 21, Marburg entry inh inconclusive, Shiga inhibitor 55
CNC(=O)NC(=O)COC(=O)/C=C/c1cccc(Br)c1	none (no result: Marburg entry inh, Lassa entry inh)
CN(C)c1ccc(/C=N/NC(=O)c2ccco2)cc1	Cycloheximide cs 41, Marburg entry inh inconclusive, Lassa entry inh inconclusive
COc1cccc(CN2C[C@]34C=C[C@@H](C[C@@H]3S2(=O)=O)O4)c1	none (no result: Marburg entry inh, Lassa entry inh)
O=C(Cc1ccc(F)cc1)N/N=C/c1ccccn1	none
CN1CCN(CCCN2c3ccccc3Sc3ccc(Cl)cc32)CC1	Marburg entry inh 10.3µM, Lassa entry inh 9.2µM
CSc1ccc(C(=O)N2CCC(n3nccc3NC(=O)C3CC3)CC2)cc1	none
C=CCOc1ccc(C2C(C(=O)c3ccco3)=C(O)C(=O)N2c2nnc(C)s2)cc1 (centres undefined)	Cycloheximide cs 23, Shiga inhibitor 71
CC(=NNC(=S)Nc1ccccc1Cl)c1ccccn1	Marburg entry inh inconclusive, Lassa entry inh 0.25µM (no result: Cycloheximide cs, Shiga inhibitor)
O=C(Nc1nccs1)c1ccccn1	Cycloheximide cs 67, Shiga inhibitor 97 (no result: Marburg entry inh, Lassa entry inh)
COc1ccc(N2CCN(C(=O)Cn3nnc(-c4cccs4)n3)CC2)cc1	none
CCC(=O)Nc1cccc(C(=O)Nc2nccs2)c1	Marburg entry inh inconclusive
C=CCOC(/C=C/c1ccccc1)C[Si](C)(C)C (centres undefined)	none (no result: Marburg entry inh, Lassa entry inh)
c1ccc(-c2n[nH]c(-c3ccccn3)n2)nc1	Cycloheximide cs 33.3, Marburg entry inh inconclusive, Shiga inhibitor 62.2, Lassa entry inh inconclusive
COC(=O)c1ccc(NC(=O)CN2C(=O)CC(c3ccccc3)Sc3ccccc32)cc1 (centres undefined)	none (no result: Cycloheximide cs, Shiga inhibitor, Lassa entry inh)
